According to PubChem BioAssay (EPA / NIEHS):
Active and inactive are the calls of the source. Rule for the calls: active = hit-call score of the fitted dose curve at least 0.9, where 1 is the maximum; inactive = score below 0.9.

Legend:
Conditions in all cases: actives raise or lower the signal
[1] = CEETOX_H295R_OHPROG: CeeTox H295R High-throughput Steroidogenesis Assay for OH-Progesterone (OHPROG) (AID 2283435);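 for AC50: 17alpha-hydroxyprogesterone secreted into medium measured by HPLC-MS/MS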
Method in brief: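 Steps: seed H295R cells and adhere overnight; stimulate with 10 uM forskolin for 48 h; replace with chemical-containing medium (0.1% DMSO) for 48 h; extract medium with MTBE; quantify 17alpha-hydroxyprogesterone by reverse-phase C18 HPLC-MS/MS against a 7-point curve.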

[2] = CEETOX_H295R_CORTIC: CeeTox H295R High-throughput Steroidogenesis Assay for Corticosterone (CORTIC) (AID 2283437)
Method in brief: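 Medium corticosterone was quantified by tandem mass spectrometry following 48 hours of chemical exposure (0.1% DMSO) in human H295R cells previously stimulated 48 hours with 10 uM forskolin. Viability checked by MTT; chemicals diluted and retested when viability fell below 70%.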

[3] = CEETOX_H295R_CORTISOL: CeeTox H295R High-throughput Steroidogenesis Assay for Cortisol (AID 2283438);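 note: cortisol secreted into medium quantified by LC-MS/MS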
Method in brief: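 Cortisol synthesis by H295R cells is measured 48 h after chemical dosing, following a 48 h stimulation with 10 uM forskolin. Hormone is extracted and quantified by HPLC-MS/MS, and activity is fitted bidirectionally against the DMSO control.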

[4] = CEETOX_H295R_DOC: CeeTox H295R High-throughput Steroidogenesis Assay for DOC (AID 2283439)
Method in brief: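 Steps: seed H295R, adhere overnight; 10 uM forskolin 48 h; replace with chemical medium (0.1% DMSO) 48 h; collect medium, MTBE extraction, HPLC-MS/MS for DOC. Viability then checked by MTT; cytotoxic chemicals diluted until viability ≥70%.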

[5] = CEETOX_H295R_PROG: CeeTox H295R High-throughput Steroidogenesis Assay for Progesterone (PROG) (AID 2283442);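 for AC50: human H295R adrenal cells primed with 10 µM forskolin before dosing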
Method in brief: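 Adrenal H295R line, forskolin-stimulated (10 uM, 48 h) before dosing. 48 h exposure, 0.1% DMSO vehicle. Secreted progesterone by reverse-phase HPLC with ESI+ MS/MS quantification; DMSO-normalised bidirectional curve fit.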

[6] = CEETOX_H295R_OHPREG: CeeTox H295R High-throughput Steroidogenesis Assay for OH-Pregnenolone (OHPREG) (AID 2283434)
Method in brief: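 Secreted 17alpha-hydroxypregnenolone measured by HPLC-MS/MS after liquid-liquid extraction. Human adrenal H295R cells received 48 h forskolin (10 uM) stimulation before 48 h chemical exposure at 0.1% final DMSO; MTT viability in same wells; bidirectional fit against DMSO.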

[7] = CEETOX_H295R_ESTRADIOL: CeeTox H295R High-throughput Steroidogenesis Assay for Estradiol (AID 2283440);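 note: estradiol secreted into medium quantified by LC-MS/MS after dansyl derivatisation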
Method in brief: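 Following OECD 456 with minor changes, H295R cells received 10 uM forskolin for 48 h and then test chemical for 48 h. Hormone output was read by HPLC-MS/MS, with cytotoxic concentrations diluted until MTT viability reached ≥70%.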

[8] = CEETOX_H295R_ESTRONE: CeeTox H295R High-throughput Steroidogenesis Assay for Estrone (AID 2283441);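 note: estrone secreted into medium measured by LC-MS/MS after dansyl derivatization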
Description: CEETOX_H295R is a cell-based, multiplexed-readout assay that uses H295R, a human adrenal gland cell line, with measurements taken at 48 hours after chemical dosing in a 96-well plate.CEETOX_H295R_ESTRONE is one of 23 assay component(s) measured or calculated from the CEETOX_H295R assay. It is designed to make measurements of hormone induction, a form of inducible reporter, as detected with absorbance signals by HPLC-MS-MS technology.Data from the assay component CEETOX_H295R_ESTRONE was analyzed into 1 assay endpoint. This assay endpoint, CEETOX_H295R_ESTRONE, was analyzed with bidirectional fitting relative to DMSO as the negative control and baseline of activity. […]
Cell culture and media preparation procedures were conducted in accordance with OECD Test No. 456 guidelines, with minor modifications. […] For steroid quantification, media samples were shipped to OpAns, LLC (Durham, NC) on dry ice, and samples were thawed to room temperature prior to liquid-liquid extraction. […] Steroid hormones were separated by HPLC, eluted using a reverse phase C18 gradient with electrospray positive ionization, followed by quantification by tandem mass spectrometry (MS/MS). Data were acquired on a MassHunter Workstation Acquisition version B03.01 (Agilent Technologies, Inc.) and processed using MassHunter Quantitative Analysis for QQQ. […]

[9] = CEETOX_H295R_ANDR: CeeTox H295R High-throughput Steroidogenesis Assay for Androstenedione (ANDR) (AID 2283436)
Method in brief: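 Medium from 48 h chemical-treated H295R adrenal cells was extracted with MTBE and androstenedione measured by LC-MS/MS. Activity was fit in both directions relative to DMSO. Cytotoxic concentrations were re-tested after dilution until MTT viability reached ≥70%.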

Measured: AC50

CC1(C)C(=O)N(Cl)C(=O)N1Br
inactive: [1] | [2] | [3] | [4] | [5]

C=C1CC[C@H](O)C/C1=C/C=C1\CCC[C@]2(C)[C@@H]([C@H](C)/C=C/[C@H](C)C(C)C)CC[C@@H]12
inactive: [2]
active: [6] 4.66 µM | [1] 12.3 µM | [3] 42.5 µM | [4] 87.2 µM | [5] 84.3 µM

CC(C)Nc1nc(N)nc(Cl)n1
not listed: [7] | [8] | [9]
inactive: all other assays above

Cc1cc(=O)oc2cc(N(C)C)ccc12
inactive: [2] | [3] | [4] | [5]
active: [6] 45.6 µM | [1] 50 µM

CCc1cc(C(C)(C)C)c(O)c(C(C)(C)C)c1
not listed: [7] | [8] | [9]
inactive: all other assays above

CC(C)(C)CC(C)(C)c1ccc(OCCOCC[N+](C)(C)Cc2ccccc2)cc1
not listed: [9]
inactive: all other assays above

COc1ccc(N=Nc2cc(C)c(N=Nc3ccc(S(=O)(=O)O)cc3)cc2OC)cc1
active: [1] 34.6 µM | [5] 50 µM
inactive: [6] | [2] | [3] | [4]

CCC(C)c1cc([N+](=O)[O-])cc([N+](=O)[O-])c1OC(=O)OC(C)C (stereo not given)
not listed: [7] | [8]
inactive: all other assays above
